Several values for one entry are separate records, joined by “and”; a condition that tells them apart may be missing. Identical values can stand only once.

Solute carrier family 2, facilitated glucose transporter member 1 (Homo sapiens), sequence (P11166 whole entry): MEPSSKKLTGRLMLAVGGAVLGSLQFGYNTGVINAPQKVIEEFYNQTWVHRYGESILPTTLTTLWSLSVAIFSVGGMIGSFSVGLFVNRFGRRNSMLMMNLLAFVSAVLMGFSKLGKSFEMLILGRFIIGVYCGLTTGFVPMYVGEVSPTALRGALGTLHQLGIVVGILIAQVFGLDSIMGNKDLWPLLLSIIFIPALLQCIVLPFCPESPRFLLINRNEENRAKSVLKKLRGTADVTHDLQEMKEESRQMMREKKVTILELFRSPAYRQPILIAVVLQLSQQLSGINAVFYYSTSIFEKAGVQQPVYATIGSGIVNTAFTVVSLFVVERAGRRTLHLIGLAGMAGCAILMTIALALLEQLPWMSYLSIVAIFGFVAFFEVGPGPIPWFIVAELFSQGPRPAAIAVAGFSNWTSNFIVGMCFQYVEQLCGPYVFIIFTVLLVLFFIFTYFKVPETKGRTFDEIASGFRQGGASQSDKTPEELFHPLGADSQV

The assay has as its target Solute carrier family 2, facilitated glucose transporter member 1 (Homo sapiens) (UniProt P11166). Kind of assay: ST_JUDE_LEISH: Cytotoxicity at 2uM final concentration against transgenic Leishmania Mexicana promastigotes LmGLUT1 that are glucose transport deficient and complemented with the human glucose transporter GLUT1. Activity is measured by DNA content using SYBR green in vitro. The class given is functional.
In general, inhibition refers to the drop in the measured response relative to a control, in per cent. Consider `Cc1ccc2[nH]c(C)cc(=NN=Cc3cccc(F)c3)c2c1`, for which the inhibition was determined as 5.05%.

For `CC(Nc1ccc2c(c1)CCC2)C(=O)Nc1cc(C(F)(F)F)ccc1N1CCOCC1` (stereo not given), the inhibition is 14.7%.

Turning to `Cc1ccc(F)cc1S(=O)(=O)N1CCCCC(c2ccc(C(F)(F)F)cc2)=N1`, the inhibition came out at 7.48%.

Regarding `Cc1cc(-c2ccc3c(c2)CCN(CCCOc2ccc4c(c2)CCN4C(=O)/C=C/c2ccccc2Cl)CC3)no1`, the inhibition was determined as 5.8%.

As to `Cc1c(-c2ccccc2)ccc2[nH]cc(CC#N)c12`, the inhibition was 1.56%.

`CO/C(=C\C=C\c1cc2cc(Cl)c(Cl)cc2[nH]1)C(=O)NCCCN1CC(C)N(C)CC1C` (stereo not given): the inhibition was found to be 7.33%.

In the case of `CN1CCCN(Cc2cccc(-c3ccc(NC(=O)c4cccc(Cl)c4)cc3)c2)CC1`, the inhibition was determined as 71.1%.

For the compound `CCN(CC)CCCN(C(=O)c1cc2c(C)nn(-c3ccccc3)c2s1)c1nc(-c2ccc(OC)cc2)cs1`, the inhibition is 10.5%.

In the case of `Nc1nc(O)c2c(n1)CCc1c(Br)cccc1-2`, the inhibition was -1.17%.

For the compound `CCc1ccc(CN2CCC(CN(c3ccc(N4CCOCC4)c(F)c3)S(=O)(=O)c3ccc(C(C)(C)CC)cc3)CC2)cc1`, the inhibition stood at 3.54%.

In the case of `CN(C(=O)C1(c2ccc(Cl)cc2)CC1)C1CCN(CCCCCNC(=O)/C=C/c2ccc(Cl)c(Cl)c2)CC1`, the inhibition was 0.14%.

Regarding `O=C1c2ccc([N+](=O)[O-])cc2C(=O)N1c1ccc2[nH]ncc2c1`, the inhibition is 2.79%.

As to `Cc1[nH]c(C)c(-c2ccc(-c3ccccc3F)nc2)c(=O)c1Br`, the inhibition turned out to be 2.19%.

Regarding `O=C(Nc1ccc(OC2CCN(Cc3ccsc3)CC2)c(Cl)c1)c1ccco1`, the inhibition turned out to be 2.93%.

As for `CS(=O)(=O)CCOCc1ccc(-c2ccc3ncnc(Nc4ccc(OCc5cccc(F)c5)c(Cl)c4)c3c2)o1`, the inhibition was found to be 6%.

Take `Nc1ccnc(N2CCC(CCOc3cc(C(F)(F)F)nc4c(C(F)(F)F)cccc34)CC2)c1`: the inhibition was determined as 25.6%.

For the compound `Cc1cc(N[C@@H](CC(C)C)C(=O)NC2CCCC2)nc(NCC2CCCCC2)n1`, the inhibition turned out to be 3.95%.

Consider `COc1ccc2ncc(F)c(CCN3CC(O)C(CNCc4nc5c(cc4Cl)OCC(=O)N5)C3)c2n1` (stereo not given), for which the inhibition was 0.46% and 5.05% and 0.19%.

For the compound `COc1ccc2nccc([C@@H](O)CN3CCC(NC(=O)c4ccc(CN5CCN(c6cccc(C)c6)CC5C)cc4)CC3)c2c1` (stereo not given in full), the inhibition came to 4.12%.

Consider `OCCOCCNCc1cccc(C#Cc2cc3ncnc(Nc4ccc(OCc5cccc(F)c5)c(Cl)c4)c3s2)n1`, for which the inhibition was -0.5%.

Take `c1ccc(CN2CCC(NCc3ccc(-c4ccc(CNCc5cccnc5)cn4)cc3)CC2)cc1`: the inhibition was determined as 3.27%.

For `FC(F)c1nc2ccccc2n1-c1nc(N2CCOCC2)nc(N2CCOCC2)n1`, the inhibition was determined as 2.11%.

Regarding `CC1(C)CCC(=Cc2ccc(Cl)cc2)CC1(O)Cn1ccnc1` (stereo not given), the inhibition turned out to be 11.7%.

In the case of `COc1ccc(-c2cccc(NC(=O)c3cccc(C#N)c3)c2)cc1CNC(C)C`, the inhibition came to 9.6%.

`COc1ccc(N2C(N)=NC(N)=NC2(C)C)cc1OC`: the inhibition is 3.76%.

Turning to `Cc1nn(-c2ccccc2)nc1C(=O)NC1CCN(CCNC(=O)c2ccc(Cl)c(Cl)c2)CC1`, the inhibition turned out to be 0.92%.

For the compound `COc1ccc(C=Cc2cc(=N)c3ccccc3[nH]2)cc1`, the inhibition came to 3.18%.

Turning to `CNc1ccc(CNCc2cccc(-c3ccc(-c4nc5ccccc5[nH]4)cc3)c2)cc1`, the inhibition worked out at 0.78%.

As to `CC(C)c1ccc(NC(=O)c2ccc(C(=O)NC3CCN(Cc4ccccc4)CC3)cc2)cc1`, the inhibition is 1.09%.

With `COc1cc(F)c2nccc([C@@H](O)CN3CCC(NCc4nc5cccc(F)c5[nH]4)CC3)c2c1`, the inhibition was found to be 6.27%.

Take `N=C(/N=C(/NCCCCCCN/C(=N\C(=N)Nc1ccc(Cl)cc1)N1CCCCC1)N1CCCCC1)Nc1ccc(Cl)cc1`: the inhibition was -2.47%.

For `Cc1[nH]c(C)c(-c2ccc(-c3ccc(C(F)F)cc3)nc2)c(=O)c1Cl`, the inhibition is 2.19%.

On to `CCCNCc1ccc(-c2ccc(CN(Cc3ccc4c(c3)OCO4)C(=O)[C@H]3CCCO3)cc2)nc1`, for which the inhibition is 13.6%.

For `O=C(CC1NC(=O)c2ccccc21)Nc1ccc(-c2ccc(-c3nc4cc(C(F)(F)F)ccc4[nH]3)cc2)cc1` (stereo not given), the inhibition is 4.68%.

Take `CCc1ccc(-n2c(=O)c3cccnc3n2CC(=O)NC2CCCC2)cc1`: the inhibition came to 1.13%.

Take `CCC(C(=O)Nc1cc(=O)[nH]c2nc(-c3ccco3)nn12)c1ccccc1` (stereo not given): the inhibition is 0.95%.

For `Cc1c(Cl)cccc1S(=O)(=O)Nc1ccc(CCN2CCC(N)CC2)cc1`, the inhibition is -2.63%.

As for `COc1ccc(NC(=O)[C@H](Cc2ccccc2)Nc2cc(C)nc(NCCc3cccnc3)n2)cc1`, the inhibition is -0.56%.

Turning to `CCCCN(CCCC)/C(=N/C(=N)NCc1ccc(Cl)c(Cl)c1)NCCCCCCN/C(=N\C(=N)NCc1ccc(Cl)c(Cl)c1)N(CCCC)CCCC`, the inhibition was -0.73%.

For the compound `Cc1ccc(C)c(NC(=O)Nc2ccc(C)c(-c3ccc(C(=O)Nc4ccncc4)cc3)c2)c1`, the inhibition is 6.08%.
